From the supplement of paper PMC10849652
About 7,900 targets were measured; listed, in parts, are those with a hit and a random draw of the rest. About 0.6% of all pairs of compound and target were hits. Values without a mark were called inactive.

compound: FC(F)(F)c1ccc(/C=C/c2nc(COc3ccc(CCCCn4ccnn4)cc3)co2)cc1 [mubritinib]; assay: log2 fold change, soluble protein after heating vs DMSO (PISA); higher = thermal stabilisation; K562 cells, 10 uM, 30 min; active = over 0.2 and 3.5 SD of the protein, either way, in both replicates (recomputed)
Procedure, shortened: (§1)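 Soluble protein was quantified by TMTpro 16plex LC-MS/MS after channel sums were equalised. It was obtained as the supernatant after 21,000xg for 90 min from pooled aliquots of K562 cells (2×10^6 cells/mL, 10 μM compound, 30 min) heated for 3 min across 48°C-58°C and extracted in PBS with 0.5% NP-40 at 4°C. Thermal stability values are relative to control samples and come from duplicates. They are given as log2 fold changes.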

Sequence of UniProt Q9Y3D8 (Q9Y3D8 whole entry, looked up): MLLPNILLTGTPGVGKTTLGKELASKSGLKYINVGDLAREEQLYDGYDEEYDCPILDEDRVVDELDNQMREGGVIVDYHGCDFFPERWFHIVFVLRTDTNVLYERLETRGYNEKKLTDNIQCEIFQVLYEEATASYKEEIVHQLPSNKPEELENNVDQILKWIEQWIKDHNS
Sequence of UniProt P56385 (P56385 whole entry, looked up): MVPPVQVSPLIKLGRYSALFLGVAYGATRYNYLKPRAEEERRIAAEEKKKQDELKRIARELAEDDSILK
Sequence of UniProt Q5T9A4 (Q5T9A4 whole entry, looked up): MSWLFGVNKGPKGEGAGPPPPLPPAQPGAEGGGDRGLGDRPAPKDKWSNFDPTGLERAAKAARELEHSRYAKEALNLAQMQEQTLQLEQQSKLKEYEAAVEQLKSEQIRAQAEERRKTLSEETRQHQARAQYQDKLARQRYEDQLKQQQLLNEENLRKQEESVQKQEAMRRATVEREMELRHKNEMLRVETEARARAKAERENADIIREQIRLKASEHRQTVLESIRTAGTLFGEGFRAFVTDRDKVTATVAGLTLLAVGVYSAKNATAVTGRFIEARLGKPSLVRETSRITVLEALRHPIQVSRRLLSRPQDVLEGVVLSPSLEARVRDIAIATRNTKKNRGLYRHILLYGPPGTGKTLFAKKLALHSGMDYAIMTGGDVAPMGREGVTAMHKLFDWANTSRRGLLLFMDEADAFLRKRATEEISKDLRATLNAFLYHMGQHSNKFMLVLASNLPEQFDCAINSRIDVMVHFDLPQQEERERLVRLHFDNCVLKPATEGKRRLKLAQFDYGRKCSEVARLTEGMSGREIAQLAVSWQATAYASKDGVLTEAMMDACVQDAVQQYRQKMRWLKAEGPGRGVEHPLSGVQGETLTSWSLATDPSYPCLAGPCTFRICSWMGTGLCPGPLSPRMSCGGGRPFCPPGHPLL
Sequence of UniProt Q6P6C2 (Q6P6C2 whole entry, looked up): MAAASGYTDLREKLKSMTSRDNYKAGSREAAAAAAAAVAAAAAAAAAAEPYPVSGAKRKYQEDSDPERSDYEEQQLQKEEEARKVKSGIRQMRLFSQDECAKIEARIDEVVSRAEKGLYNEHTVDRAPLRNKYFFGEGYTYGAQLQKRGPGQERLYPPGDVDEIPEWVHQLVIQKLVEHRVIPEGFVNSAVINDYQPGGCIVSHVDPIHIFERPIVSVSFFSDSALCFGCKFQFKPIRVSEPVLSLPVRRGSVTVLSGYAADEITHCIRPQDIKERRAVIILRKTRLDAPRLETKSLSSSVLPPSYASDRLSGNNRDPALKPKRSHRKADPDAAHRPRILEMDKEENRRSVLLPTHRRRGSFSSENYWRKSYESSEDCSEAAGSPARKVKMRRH
Sequence of UniProt P54886 (P54886 whole entry, looked up): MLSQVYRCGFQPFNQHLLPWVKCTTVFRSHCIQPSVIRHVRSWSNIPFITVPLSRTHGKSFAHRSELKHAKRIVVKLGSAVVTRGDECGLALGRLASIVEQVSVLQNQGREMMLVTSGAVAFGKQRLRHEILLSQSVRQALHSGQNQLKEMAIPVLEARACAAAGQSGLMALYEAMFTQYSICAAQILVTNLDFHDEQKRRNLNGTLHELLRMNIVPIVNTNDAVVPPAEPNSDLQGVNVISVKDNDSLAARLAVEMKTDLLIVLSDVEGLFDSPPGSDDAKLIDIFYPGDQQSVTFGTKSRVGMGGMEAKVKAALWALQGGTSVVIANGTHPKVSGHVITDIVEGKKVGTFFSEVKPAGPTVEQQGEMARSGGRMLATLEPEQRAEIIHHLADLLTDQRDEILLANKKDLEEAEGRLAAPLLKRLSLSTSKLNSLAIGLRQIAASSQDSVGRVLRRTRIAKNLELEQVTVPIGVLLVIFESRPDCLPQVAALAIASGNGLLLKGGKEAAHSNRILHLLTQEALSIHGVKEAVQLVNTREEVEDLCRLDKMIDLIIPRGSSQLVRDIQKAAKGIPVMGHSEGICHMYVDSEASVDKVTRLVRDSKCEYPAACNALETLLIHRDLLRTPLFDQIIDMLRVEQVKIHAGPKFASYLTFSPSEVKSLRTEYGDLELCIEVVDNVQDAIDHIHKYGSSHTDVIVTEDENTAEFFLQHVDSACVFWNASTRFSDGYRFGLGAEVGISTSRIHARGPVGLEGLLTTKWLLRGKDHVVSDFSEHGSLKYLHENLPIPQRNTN
Sequence of UniProt Q9UHQ4 (Q9UHQ4 whole entry, looked up): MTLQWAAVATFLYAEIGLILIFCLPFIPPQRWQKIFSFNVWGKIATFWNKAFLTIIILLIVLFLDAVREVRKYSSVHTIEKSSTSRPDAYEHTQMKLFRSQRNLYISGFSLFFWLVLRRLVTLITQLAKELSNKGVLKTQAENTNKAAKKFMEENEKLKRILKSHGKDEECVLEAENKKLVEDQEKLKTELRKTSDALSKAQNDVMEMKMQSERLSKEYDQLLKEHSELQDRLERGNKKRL
Sequence of UniProt P49189 (P49189 whole entry, looked up): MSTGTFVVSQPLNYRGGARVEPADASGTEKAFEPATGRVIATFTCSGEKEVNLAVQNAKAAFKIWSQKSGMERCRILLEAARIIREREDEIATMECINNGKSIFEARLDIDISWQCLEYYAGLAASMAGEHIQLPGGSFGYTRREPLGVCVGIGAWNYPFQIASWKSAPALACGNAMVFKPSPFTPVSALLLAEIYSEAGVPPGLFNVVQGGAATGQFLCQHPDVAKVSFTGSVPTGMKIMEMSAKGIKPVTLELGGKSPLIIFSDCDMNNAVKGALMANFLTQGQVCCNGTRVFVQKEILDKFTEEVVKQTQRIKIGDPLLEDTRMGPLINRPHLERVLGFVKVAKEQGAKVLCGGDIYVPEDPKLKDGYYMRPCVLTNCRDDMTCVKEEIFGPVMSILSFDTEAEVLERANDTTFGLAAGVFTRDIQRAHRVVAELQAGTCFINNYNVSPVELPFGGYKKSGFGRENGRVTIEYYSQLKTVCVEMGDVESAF
Sequence of UniProt P08243 (P08243 whole entry, looked up): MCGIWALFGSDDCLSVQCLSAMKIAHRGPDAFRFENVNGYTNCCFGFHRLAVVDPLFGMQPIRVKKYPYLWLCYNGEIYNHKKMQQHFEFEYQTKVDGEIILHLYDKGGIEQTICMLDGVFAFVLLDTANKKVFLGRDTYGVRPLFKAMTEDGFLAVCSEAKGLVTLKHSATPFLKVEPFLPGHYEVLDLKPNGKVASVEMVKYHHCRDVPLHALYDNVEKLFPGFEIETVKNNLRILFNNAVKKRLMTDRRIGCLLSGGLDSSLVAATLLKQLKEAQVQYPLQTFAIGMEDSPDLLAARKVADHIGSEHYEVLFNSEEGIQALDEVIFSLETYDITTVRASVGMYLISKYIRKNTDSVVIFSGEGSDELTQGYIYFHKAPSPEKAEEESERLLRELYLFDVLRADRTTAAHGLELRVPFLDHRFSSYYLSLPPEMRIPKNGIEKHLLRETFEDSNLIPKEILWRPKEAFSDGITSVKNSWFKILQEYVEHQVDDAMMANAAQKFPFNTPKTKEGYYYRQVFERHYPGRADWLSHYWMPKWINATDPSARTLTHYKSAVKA
Sequence of UniProt Q92560 (Q92560 whole entry, looked up): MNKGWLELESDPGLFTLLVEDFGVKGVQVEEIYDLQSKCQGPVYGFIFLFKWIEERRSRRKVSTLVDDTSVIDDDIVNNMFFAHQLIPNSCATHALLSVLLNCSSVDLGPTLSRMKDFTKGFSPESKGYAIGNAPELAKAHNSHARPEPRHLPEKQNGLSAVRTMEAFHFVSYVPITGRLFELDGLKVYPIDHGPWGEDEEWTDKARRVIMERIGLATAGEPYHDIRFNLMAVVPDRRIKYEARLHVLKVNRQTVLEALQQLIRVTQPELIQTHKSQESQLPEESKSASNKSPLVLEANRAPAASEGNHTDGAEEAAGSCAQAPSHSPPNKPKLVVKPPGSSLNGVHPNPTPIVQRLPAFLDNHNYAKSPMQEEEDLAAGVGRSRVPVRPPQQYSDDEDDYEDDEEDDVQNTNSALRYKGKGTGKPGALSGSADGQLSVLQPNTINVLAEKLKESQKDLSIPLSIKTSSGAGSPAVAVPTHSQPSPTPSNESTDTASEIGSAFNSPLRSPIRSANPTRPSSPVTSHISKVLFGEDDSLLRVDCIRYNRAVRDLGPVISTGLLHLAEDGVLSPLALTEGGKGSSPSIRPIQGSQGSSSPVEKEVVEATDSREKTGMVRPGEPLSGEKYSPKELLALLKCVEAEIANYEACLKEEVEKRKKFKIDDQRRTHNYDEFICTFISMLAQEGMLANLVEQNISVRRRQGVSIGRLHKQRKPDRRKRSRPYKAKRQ
Sequence of UniProt Q9H8Y5 (Q9H8Y5 whole entry, looked up): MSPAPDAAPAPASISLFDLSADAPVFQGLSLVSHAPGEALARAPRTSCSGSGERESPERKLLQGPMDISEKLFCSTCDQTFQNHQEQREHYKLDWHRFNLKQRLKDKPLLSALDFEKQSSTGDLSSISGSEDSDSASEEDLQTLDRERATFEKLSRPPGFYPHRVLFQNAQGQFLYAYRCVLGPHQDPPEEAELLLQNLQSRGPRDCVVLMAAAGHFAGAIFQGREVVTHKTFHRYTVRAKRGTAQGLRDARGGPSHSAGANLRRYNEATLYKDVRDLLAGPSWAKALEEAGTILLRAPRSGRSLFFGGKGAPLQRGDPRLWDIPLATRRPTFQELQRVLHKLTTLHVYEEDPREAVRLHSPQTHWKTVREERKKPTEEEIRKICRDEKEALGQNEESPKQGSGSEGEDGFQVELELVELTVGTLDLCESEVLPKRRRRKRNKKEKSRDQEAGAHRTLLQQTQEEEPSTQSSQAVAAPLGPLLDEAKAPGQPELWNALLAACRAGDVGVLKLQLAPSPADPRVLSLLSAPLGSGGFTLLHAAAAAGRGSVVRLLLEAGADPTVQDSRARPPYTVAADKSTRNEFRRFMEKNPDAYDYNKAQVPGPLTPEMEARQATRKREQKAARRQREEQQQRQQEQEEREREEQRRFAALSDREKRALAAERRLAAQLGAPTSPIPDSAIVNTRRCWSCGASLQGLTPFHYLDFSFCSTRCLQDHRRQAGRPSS
Sequence of UniProt P53680 (P53680 whole entry, looked up): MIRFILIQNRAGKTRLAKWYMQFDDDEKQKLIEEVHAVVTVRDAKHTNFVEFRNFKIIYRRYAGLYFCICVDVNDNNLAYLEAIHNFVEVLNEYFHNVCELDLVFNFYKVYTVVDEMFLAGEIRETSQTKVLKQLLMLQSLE

Which log2 fold change does the source give for BZW2 (UniProt Q9Y6E2) here?
The log2 fold change was 0.095.

Which log2 fold change does the source give for ALDH6A1 (UniProt Q02252) here?
The log2 fold change was -0.528 (active).

Which log2 fold change does the source give for ATAD3B (UniProt Q5T9A4) here?
The log2 fold change was -0.37.

How did the log2 fold change turn out when ASNS (UniProt P08243) was run?
Its log2 fold change is 0.012.

How did the log2 fold change turn out when ALG11 (UniProt Q2TAA5) was run?
Its log2 fold change is 0.066.

For AGPAT5 (UniProt Q9NUQ2), which log2 fold change is on record?
Its log2 fold change is 0.014.

Which log2 fold change does the source give for ALDH9A1 isoform 3 (UniProt P49189) here?
Its log2 fold change is -0.005.

With ARL2BP (UniProt Q9Y2Y0) as the target, how does the log2 fold change read?
The log2 fold change was -0.027.

With ASH2L (UniProt Q9UBL3) as the target, how does the log2 fold change read?
The log2 fold change was -0.023.

ACO2 (UniProt Q99798) was tested. Which log2 fold change did it give?
The log2 fold change was -0.522 (active).

With APOB (UniProt P04114) as the target, how does the log2 fold change read?
The log2 fold change was 0.011.

How did the log2 fold change turn out when AMFR (UniProt Q9UKV5) was run?
Its log2 fold change is -0.018.

AKT2 (UniProt P31751) was tested. Which log2 fold change did it give?
The log2 fold change was 0.037.

For BCAP29 isoform 2 (UniProt Q9UHQ4), which log2 fold change is on record?
Its log2 fold change is 0.02.

With ADD3 (UniProt Q9UEY8) as the target, how does the log2 fold change read?
The log2 fold change was 0.038.

For ATP6V0A1 isoform 3 (UniProt Q93050), which log2 fold change is on record?
The log2 fold change was -0.026.

With BCCIP isoform 2 (UniProt Q9P287) as the target, how does the log2 fold change read?
The log2 fold change was -0.023.

BRD4 (UniProt O60885) was tested. Which log2 fold change did it give?
The log2 fold change was 0.032.

Which log2 fold change does the source give for ATL2 (UniProt Q8NHH9) here?
The log2 fold change was 0.104.

With BRIX1 (UniProt Q8TDN6) as the target, how does the log2 fold change read?
Its log2 fold change is -0.206.

With ACBD6 (UniProt Q9BR61) as the target, how does the log2 fold change read?
Its log2 fold change is -0.085.

ABCB6 (UniProt Q9NP58) was tested. Which log2 fold change did it give?
The log2 fold change was 0.001.

How did the log2 fold change turn out when ATG4B isoform 2 (UniProt Q9Y4P1) was run?
The log2 fold change was 0.073.

For ALDH18A1 (UniProt P54886), which log2 fold change is on record?
The log2 fold change was -0.561 (active).

How did the log2 fold change turn out when AGPAT3 isoform 3 (UniProt Q9NRZ7) was run?
The log2 fold change was 0.062.

ANKZF1 (UniProt Q9H8Y5) was tested. Which log2 fold change did it give?
Its log2 fold change is -0.074.

For AK6 (UniProt Q9Y3D8), which log2 fold change is on record?
The log2 fold change was -0.114.

AP2S1 (UniProt P53680) was tested. Which log2 fold change did it give?
Its log2 fold change is -0.001.

How did the log2 fold change turn out when ACADVL isoform 3 (UniProt P49748) was run?
The log2 fold change was 0.071.

ATP5ME (UniProt P56385) was tested. Which log2 fold change did it give?
The log2 fold change was 0.023.

With B4GALT1 (UniProt P15291) as the target, how does the log2 fold change read?
The log2 fold change was 0.029.

ALKBH5 (UniProt Q6P6C2) was tested. Which log2 fold change did it give?
Its log2 fold change is -0.019.

With ATP12A isoform 2 (UniProt P54707) as the target, how does the log2 fold change read?
The log2 fold change was 0.018.

With ABHD16A (UniProt O95870) as the target, how does the log2 fold change read?
Its log2 fold change is 0.071.

With BAP1 (UniProt Q92560) as the target, how does the log2 fold change read?
The log2 fold change was -0.201.

Which log2 fold change does the source give for ARMC8 (UniProt Q8IUR7) here?
Its log2 fold change is -0.053.

compound: NC(=O)Nc1cc(-c2cccc(F)c2)sc1C(=O)N[C@H]1CCCNC1; assay: as above
Procedure, shortened: as §1

With BZW2 (UniProt Q9Y6E2) as the target, how does the log2 fold change read?
Its log2 fold change is 0.019.

ALDH6A1 (UniProt Q02252) was tested. Which log2 fold change did it give?
The log2 fold change was -0.02.

For ATAD3B (UniProt Q5T9A4), which log2 fold change is on record?
Its log2 fold change is 0.017.

For ASNS (UniProt P08243), which log2 fold change is on record?
Its log2 fold change is -0.033.

For ALG11 (UniProt Q2TAA5), which log2 fold change is on record?
Its log2 fold change is -0.052.

For AGPAT5 (UniProt Q9NUQ2), which log2 fold change is on record?
Its log2 fold change is -0.044.

With ALDH9A1 isoform 3 (UniProt P49189) as the target, how does the log2 fold change read?
The log2 fold change was 0.04.

For ARL2BP (UniProt Q9Y2Y0), which log2 fold change is on record?
Its log2 fold change is -0.056.

How did the log2 fold change turn out when ASH2L (UniProt Q9UBL3) was run?
The log2 fold change was -0.025.

With ACO2 (UniProt Q99798) as the target, how does the log2 fold change read?
The log2 fold change was 0.017.

For APOB (UniProt P04114), which log2 fold change is on record?
Its log2 fold change is -0.206.

How did the log2 fold change turn out when AMFR (UniProt Q9UKV5) was run?
The log2 fold change was -0.024.

How did the log2 fold change turn out when AKT2 (UniProt P31751) was run?
The log2 fold change was -0.008.

Which log2 fold change does the source give for BCAP29 isoform 2 (UniProt Q9UHQ4) here?
The log2 fold change was 0.001.

How did the log2 fold change turn out when ADD3 (UniProt Q9UEY8) was run?
The log2 fold change was 0.03.

ATP6V0A1 isoform 3 (UniProt Q93050) was tested. Which log2 fold change did it give?
Its log2 fold change is -0.051.

BCCIP isoform 2 (UniProt Q9P287) was tested. Which log2 fold change did it give?
Its log2 fold change is 0.

With BRD4 (UniProt O60885) as the target, how does the log2 fold change read?
The log2 fold change was -0.031.

ATL2 (UniProt Q8NHH9) was tested. Which log2 fold change did it give?
Its log2 fold change is -0.021.

Which log2 fold change does the source give for BRIX1 (UniProt Q8TDN6) here?
The log2 fold change was 0.056.

With ACBD6 (UniProt Q9BR61) as the target, how does the log2 fold change read?
Its log2 fold change is -0.089.

With ABCB6 (UniProt Q9NP58) as the target, how does the log2 fold change read?
The log2 fold change was 0.005.

Which log2 fold change does the source give for ATG4B isoform 2 (UniProt Q9Y4P1) here?
The log2 fold change was 0.08.

ALDH18A1 (UniProt P54886) was tested. Which log2 fold change did it give?
The log2 fold change was 0.033.

With AGPAT3 isoform 3 (UniProt Q9NRZ7) as the target, how does the log2 fold change read?
The log2 fold change was 0.008.

How did the log2 fold change turn out when ANKZF1 (UniProt Q9H8Y5) was run?
The log2 fold change was -0.008.

How did the log2 fold change turn out when AK6 (UniProt Q9Y3D8) was run?
Its log2 fold change is -0.034.

For AP2S1 (UniProt P53680), which log2 fold change is on record?
The log2 fold change was -0.386 (active).

How did the log2 fold change turn out when ACADVL isoform 3 (UniProt P49748) was run?
The log2 fold change was -0.025.

With ATP5ME (UniProt P56385) as the target, how does the log2 fold change read?
The log2 fold change was 0.003.

For B4GALT1 (UniProt P15291), which log2 fold change is on record?
The log2 fold change was 0.053.

With ALKBH5 (UniProt Q6P6C2) as the target, how does the log2 fold change read?
The log2 fold change was 0.031.

ATP12A isoform 2 (UniProt P54707) was tested. Which log2 fold change did it give?
The log2 fold change was -0.115.

For ABHD16A (UniProt O95870), which log2 fold change is on record?
Its log2 fold change is -0.026.

Which log2 fold change does the source give for BAP1 (UniProt Q92560) here?
The log2 fold change was -0.073.

Which log2 fold change does the source give for ARMC8 (UniProt Q8IUR7) here?
Its log2 fold change is -0.044.
